High-throughput results deposited in PubChem BioAssay by National Center for Advancing Translational Sciences (NCATS).
JMJD2E inh – qHTS Assay for Inhibitors of Human Jumonji Domain Containing 2E (JMJD2E). JMJD2E catalytic domain, FDH-coupled NADH fluorescence (FDH is formaldehyde dehydrogenase). Potency, µM (top dose mostly 57.1 µM), inactives show top-dose activity change, negative = inhibition, hits mostly inhibitors. 230,000 tested, 1.6% active. AID 2147, 2009; active = well fitted inhibition curve with a large enough effect, not every such curve was filed as active; inconclusive = small, poorly fitted or top-dose-only effect, or another doubt; inactive = no such curve, though single readings can be large or run the other way;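 note: 0% = wells with enzyme and -100% = buffer wells without enzyme; nearly all actives have a fitted effect of over 50% in size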
L3MBTL1 block – qHTS Assay for the Inhibitors of L3MBTL1; Lethal(3)malignant brain tumor-like protein 1 (Homo sapiens), Q9Y468; AlphaScreen L3MBTL1–H3K9me1 peptide binding; Potency, µM (series often up to 57.1 µM), for the others: at the highest dose activity, negative = inhibition, hits mostly inhibitors; 230,000 tested, 0.66% active; AID 485360, 2010; note: nearly all actives have a fitted effect of over 60% in size
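AlphaScreen proximity signal between nickel-chelate acceptor and streptavidin donor beads (final 10 ug/mL) reports binding of 50 nM L3MBTL1 to 75 nM biotin-H3 K9me1 peptide; complex incubated with compounds 30 min at room temperature; cefsulodin titration as control.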
APE1 inh-1 – qHTS Assay for Inhibitors of the Human Apurinic/apyrimidinic Endonuclease 1 (APE1); AID 2517, 2012; recombinant APE1, TAMRA/BHQ-2 abasic DNA cleavage fluorescence; 350,000 tested, 0.35% active; DNA repair nuclease/redox regulator APEX1 (Homo sapiens), P27695; Potency, µM (titrated, usually from 65.8 µM), for the others: at the highest dose activity change, negative = inhibition, most hits filed as inhibitors;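 note: plate controls were vehicle for no effect and reference inhibitor for full effect; nearly all actives have a fitted effect of over 55% in size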
Target sequence (P27695 whole entry, looked up): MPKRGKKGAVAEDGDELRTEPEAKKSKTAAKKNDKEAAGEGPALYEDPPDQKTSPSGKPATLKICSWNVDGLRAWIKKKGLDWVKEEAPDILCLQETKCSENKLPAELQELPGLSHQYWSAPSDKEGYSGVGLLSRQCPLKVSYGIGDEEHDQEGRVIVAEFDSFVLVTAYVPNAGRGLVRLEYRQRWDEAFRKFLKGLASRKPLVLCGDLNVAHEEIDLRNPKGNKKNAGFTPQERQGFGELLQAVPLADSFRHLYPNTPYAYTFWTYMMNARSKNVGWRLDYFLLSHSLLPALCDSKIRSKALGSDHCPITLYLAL
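Endonuclease cleavage of a quenched abasic-site DNA duplex (50 nM) by APE1 (0.75 nM) was tracked by TAMRA dequenching. Compounds were preincubated with enzyme 15 min at room temperature; data normalized to buffer-only and DMSO wells plus NSC13755 control.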
RECQ1 helicase – qHTS Assay for Inhibitors of RecQ-Like Dna Helicase 1 (RECQ1). ATP-dependent DNA helicase Q1 (Homo sapiens), P46063. 240,000 tested, 0.54% active. AID 2549, 2010. Potency, µM (highest dose often 57.3 µM), for the others: at the top dose activity, negative = inhibition, hits mostly inhibitors. RECQ1 DNA unwinding, red fluorescence kinetic read;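 note: plate controls were vehicle for no effect and no enzyme for full effect; nearly all actives have a fitted effect of over 30% in size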
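RECQ1T1 50 nM; forked duplex (20 bp + 30-nt ss tails) 200 nM, ATP 2 mM final; pH 8.0, 2 mM MgCl2, 2.5 ug/ml poly(dI-dC); 15 min compound preincubation; discontinuous kinetic read over 2 h at RT.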
GoLoco inh red – qHTS Assay for Inhibitors of RGS12 GoLoco Motif Activity (Red Fluorophore) | Guanine nucleotide-binding protein G(i) subunit alpha-1 (Homo sapiens), P63096 | Gai1:RGS12 GoLoco peptide FP, rhodamine, 10 min | Potency, µM (highest dose often 61.6 µM), for inactives: at the highest dose activity, negative = inhibition, most hits filed as inhibitors | 230,000 tested, 0.44% active; active = well fitted inhibition curve with a large enough effect, not every such curve was filed as active; inactive = no such curve, though single readings can be large or run the other way; note: nearly all actives have a fitted effect of over 30% in size
Target sequence (P63096 whole entry, looked up): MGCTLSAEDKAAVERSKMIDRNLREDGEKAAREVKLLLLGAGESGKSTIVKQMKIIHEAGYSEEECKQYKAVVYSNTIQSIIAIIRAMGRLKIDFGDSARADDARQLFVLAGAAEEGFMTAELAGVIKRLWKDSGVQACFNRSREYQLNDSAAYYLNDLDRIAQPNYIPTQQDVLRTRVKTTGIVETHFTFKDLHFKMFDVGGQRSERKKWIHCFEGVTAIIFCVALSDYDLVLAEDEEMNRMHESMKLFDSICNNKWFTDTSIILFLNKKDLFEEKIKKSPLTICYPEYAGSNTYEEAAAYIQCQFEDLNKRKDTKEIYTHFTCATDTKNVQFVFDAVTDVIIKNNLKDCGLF
BLM inh – qHTS Assay for Inhibitors of Bloom's syndrome helicase (BLM); recombinant BLM DNA unwinding, fluorescence dequenching; Potency, µM (highest dose often 56.1 µM), without a hit: at the highest dose activity change, negative = inhibition, hits mostly inhibitors; 350,000 tested, 0.2% active;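 note: plate controls were vehicle for no effect and no enzyme for full effect; nearly all actives have a fitted effect of over 35% in size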
DNA dye displace – Counterscreen for APE1 Inhibitors: Fluorescent Dye Displacement Assay; shares compounds with APE1 inh-1; DNA fluorescent dye displacement counterscreen, fluorescence; Potency, µM (doses to about 28.5 µM), inactives show at the top dose activity change, negative = inhibition, most hits filed as inhibitors; 480 tested, 7% active;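 note: loss of thiazole orange fluorescence as the dye is displaced from duplex DNA; 0% = ThO with dsDNA and no compound and -100% = ThO without dsDNA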
EndoIV counter – Counterscreen for APE1 Inhibitors: qHTS Assay for Inhibitors of Endonuclease IV; Potency, µM (highest dose often 27.1 µM), for inactives: at the highest dose activity change, negative = inhibition, hits mostly inhibitors; E. coli Endo IV, fluorogenic AP-site DNA cleavage; shares compounds with APE1 inh-1; 560 tested, 4% active;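 note: plate controls were uninhibited enzyme wells for no effect and no enzyme buffer wells for full effect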
APE1 inh-2 – Confirmation qHTS Assay for Inhibitors of the Human Apurinic/apyrimidinic Endonuclease 1 (APE1); shares compounds with APE1 inh-1; purified APE1, fluorogenic abasic-site DNA cleavage; Potency, µM (series often up to 57.1 µM), for inactives: top-dose activity change, negative = inhibition, most hits filed as inhibitors; 750 tested, 44% active; AID 2572, 2010; note: nearly all actives have a fitted effect of over 30% in size
APE1 FP – qHTS FP-Based Assay for Inhibitors of the Human Apurinic/apyrimidinic Endonuclease 1 (APE1); shares compounds with APE1 inh-1; APE1 binding to TAMRA-labelled double-stranded DNA, fluorescence polarization displacement; Potency, µM (doses to about 28.5 µM), for inactives: at the top dose activity, negative = inhibition, hits mostly inhibitors; 480 tested, 7% active; AID 2573, 2010
Numbers without * were called inactive; i = inactive; u = inconclusive; x = not tested or not shown; [ ] = another dose, or the depositor's remark. This excerpt belongs to a sample that is enriched for hits. Unless noted, calls come from the whole dose curve; as a rule, active = well fitted curve in the direction sought with a large enough effect; inconclusive = small, poorly fitted or top-dose-only effect, or another doubt; inactive = no such curve, though single readings can be large; an effect the other way counts as inactive or inconclusive. Unless noted, % is set by controls: 0 for no effect and ±100 for the full control effect; potency is the fitted concentration of half-maximal effect.

SMILES	JMJD2E inh	L3MBTL1 block	APE1 inh-1	RECQ1 helicase	GoLoco inh red	BLM inh	DNA dye displace	EndoIV counter	APE1 inh-2	APE1 FP
O=c1c2cc(O)c(O)cc2oc2cc(O)c(C3OC(CO)C(O)C(O)C3O)c(O)c12 (stereo not drawn)	u	3.2µM*	2.4µM*	-26%	1%	4%	38%[57.1 µM]	70%[57.1 µM]	7.1µM*	6%[57.1 µM]
O=C(CSc1nnc(SCc2ccc(Cl)cc2)s1)N/N=C/c1c[nH]c2ccccc12	-1%	-15%	0%	i	-4%	u	x	x	-21%	x
O=C(CSc1nc2ccccc2nc1Cc1ccc(Cl)cc1)N1CCN(c2ccccc2F)CC1	x	x	x	x	x	-8%	x	x	x	x
CC(=O)OC[C@@]12C(=O)[C@@H](O)[C@@H](C)[C@]3(C[C@@H](c4ccoc4)O[C@@H]3OC(C)=O)[C@H]1CCC[C@]21CO1	3%	x	4%	9%	5%	-1%	x	x	x	x
Cc1ccc(S(=O)(=O)N[C@H](CN)C(=O)O)cc1	x	x	x	x	3%[14.2 µM]	x	x	x	x	x
Fc1ccc(C2CC(c3cccs3)=NN2c2ccccc2)cc1 (stereo not drawn)	u	244%	-6%	i	12%	-10%	x	x	-17%	x
CC[n+]1ccc(/C=C2\Sc3ccccc3N2CCCS(=O)(=O)[O-])c2ccccc21	u	-15%	u	-15%	16%	-4%	x	x	u	x
O=C(NNC(=O)c1ccc(Br)o1)c1ccc(NC(=O)c2ccccc2)cc1	u	-2%[11.4 µM]	14µM*	i	9%	-10%	4%	1%	u	1%
O=C(O)COc1ccc2c(c1)O/C(=C\c1cccs1)C2=O	u	x	-6%	-3%	4%	0%	x	x	x	x
CC(C)(C)OC(=O)NCCCC1=CC2=CC(=O)C(C)(OC(=O)c3cccs3)C(=O)C2=CO1 (stereo not drawn)	-4%	x	30%	11%	40%	-13%	x	x	x	x
O=C(Nc1ccc([N+](=O)[O-])cc1)Nc1ccc2[nH]c(=O)[nH]c2c1	-23%	3%	u	-27%	29%	-24%	-18%	-3%	u	11%
COc1ccc(OCC(=O)OCCN2C(=O)c3ccccc3C2=O)cc1	-2%	-10%	u	-10%	2%	-21%	-9%	4%	u	8%
Cc1c(Cl)cccc1-c1ccc(CNCCSc2nnnn2-c2ccccc2)o1	x	x	x	x	x	-6%	x	x	x	x
CCOC(=O)NC1(Nc2ccc(Cl)cn2)Oc2ccccc2O1	25µM*	11µM*	2.5µM*	22µM*	-7%	-7%	x	x	-22%	x
Oc1ccccc1Oc1c(F)c(F)nc(N2CCCC2)c1F	-14%	-24%	u	-25%	2%	-23%	-9%	-1%	u	-6%
Cc1[nH]c2ccccc2c1N=Nc1ccc(F)cc1	-9%	-2%	-9%	-12%	-11%	-7%	x	x	x	x
CC(=O)c1c(C)oc2c1cc(NS(=O)(=O)c1ccc(Cl)c(C)c1)c1ccccc12	x	x	x	x	x	-5%	x	x	x	x
Brc1ccc([C@H]2CN3CCSC3=N2)cc1	11µM*	x	-5%	-3%	-13%	x	x	-6%[57.1 µM]	-28%	x
CN1C2CCC1CC(OC(=O)c1c[nH]c3ccccc13)C2 (stereo not drawn)	-1%	-4%	19%	u	20%	-9%	x	-12%[57.1 µM]	-22%	x
Cc1ccc2oc(=O)n(CC(=O)OC(C)C)c2c1	6%	0%	u	-8%	10%	3%	-11%	-4%	-8%[24.4 µM]	u
O=C1c2c(O)cccc2Cc2cccc(O)c21	-9%	u	u	-7%	-7%	-1%	x	x	x	x
CCOC(=O)C(CCc1ccccc1)NC(C)C(=O)N1CCCC1C(=O)O (stereo not drawn)	-29%	x	2.2µM*	5%	5%	6%	-9%[57.1 µM]	15%[57.1 µM]	-4%	6%[57.1 µM]
CCC(=O)N1CCc2cc(S(=O)(=O)NCCC(=O)Nc3cc(C)ccc3OC)ccc21	x	x	x	x	x	-2%	x	x	x	x
CCOc1cc(NC(C)=O)ccc1C(=O)OC	x	x	-3%	0%	-3%	2%	x	x	x	x
Cc1cccc(N2CCN(C(=O)Cn3c(=O)[nH]c4ccsc4c3=O)CC2C)c1 (stereo not drawn)	3%	x	3%	-3%	10%	-2%	x	x	x	x
O=C(Cc1cccc2ccccc12)N/N=C/c1ccc(F)cc1	10%	8%	13%	i	0%	2%	x	x	x	x
O=[N+]([O-])c1cccc2c[nH]nc12	35µM*	x	6.3µM*	28µM*	-15%	-27%	x	-47%[57.1 µM]	13µM*	x
COc1ccccc1/C=C\C(=O)NCC(=O)N/N=C/c1cccc(OC)c1O	x	x	7%	x	x	-27%	x	x	x	x
NS(=O)(=O)c1ccc(NCc2c(F)cccc2Cl)cc1	-1%	-2%	-1%	-5%	10%	1%	x	x	x	x
COc1ncccc1-c1nnn(-c2ccc(C)cc2)n1	-6%	32%	2%	-4%	0%	-2%	x	x	x	x
